Screens: PubChem, National Center for Advancing Translational Sciences (NCATS)
aGal spleen mod = qHTS Assay for Inhibitors and Activators of Human alpha-Galactosidase From Spleen Homogenate; Alpha-galactosidase A (Homo sapiens), P06280; Potency, µM (doses to about 80 µM), actives largely listed as inhibitors; 240,000 tested, 0.008% active; human spleen homogenate, 4MU-alpha-Gal fluorescence, 40 min
Target sequence (P06280 32-429 limits assumed): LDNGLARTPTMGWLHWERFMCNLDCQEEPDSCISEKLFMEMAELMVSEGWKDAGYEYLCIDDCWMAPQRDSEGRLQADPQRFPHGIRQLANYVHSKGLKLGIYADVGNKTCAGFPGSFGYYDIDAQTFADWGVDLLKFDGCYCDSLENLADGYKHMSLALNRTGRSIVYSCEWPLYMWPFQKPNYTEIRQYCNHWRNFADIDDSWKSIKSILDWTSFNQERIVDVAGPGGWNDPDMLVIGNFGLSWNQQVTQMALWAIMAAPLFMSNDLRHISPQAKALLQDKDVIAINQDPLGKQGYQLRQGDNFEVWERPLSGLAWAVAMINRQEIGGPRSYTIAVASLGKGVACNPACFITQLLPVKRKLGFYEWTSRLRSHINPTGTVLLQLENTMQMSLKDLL
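qHTS titration in buffer at pH 5.0. Alpha-galactosidase activity in spleen homogenate was measured via 4-methylumbelliferone release from 1 mM fluorogenic substrate after 40 min at 37C and a pH 10 stop. AC50 came from Hill fits of control-normalized data.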
GAA spleen mod = qHTS Assay for Inhibitors and Activators of Human alpha-Glucosidase From Spleen Homogenate; 240,000 tested, 0.006% active; human spleen homogenate, 4-MU-alpha-glucoside fluorescence; Potency, µM (titrated, usually from 79.9 µM), actives largely listed as inhibitors; Lysosomal alpha-glucosidase (Homo sapiens), P10253; AID 2112, 2009
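Compounds were titrated against alpha-glucosidase in spleen homogenate at pH 5.0, with 1 mM 4-methylumbelliferyl substrate for 40 min at 37 C. Reactions were quenched with pH 10 NaOH/glycine and fluorescence measured.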
GAA glycogen = qHTS Assay for Inhibitors and Activators of Human alpha-Glucosidase Cleavage of Glycogen. recombinant GAA, glycogen substrate, Amplex Red glucose oxidase fluorescence. 300,000 tested, 0.38% active. Potency, µM (top dose mostly 76.4 µM), hits mostly inhibitors. AID 2100, 2009. Lysosomal alpha-glucosidase (Homo sapiens), P10253;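 further: the screen sought inhibitors and activators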
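Recombinant enzyme (4 nM final) with compounds titrated up to 77 uM and bovine liver glycogen (30 ug) in citrate pH 5.0, 0.01% Tween-20, 37 C 40 min. Released glucose detected by Amplex Red/glucose oxidase (Ex 573/Em 610); AC50 from Hill fits.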
GAA inh = qHTS Assay for Inhibitors of Human alpha-Glucosidase as a Potential Chaperone Treatment of Pompe Disease; Potency, µM (titrated, usually from 76.9 µM), most hits filed as inhibitors; AID 1466, 2008; Lysosomal alpha-glucosidase (Homo sapiens), P10253; purified human GAA, 4-MU-alpha-glucoside fluorescence; 200,000 tested, 0.005% active
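Enzyme (4 nM final) mixed with compound (up to 77 uM), then 4-MU-alpha-D-pyranoside (400 uM final) added; 20 min at room temperature, pH 5.0. Reaction stopped at pH 10, fluorescence read, AC50 derived by Hill fit.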
N370S GC = qHTS Assay for Inhibitors and Activators of N370S glucocerebrosidase as a Potential Chaperone Treatment of Gaucher Disease. Lysosomal acid glucosylceramidase (Homo sapiens), P04062. N370S GC spleen homogenate, 4MU-glucoside fluorescence. Potency, µM (series often up to 59.4 µM), usual class: inhibitors. 330,000 tested, 0.092% active
GLA inh pH 4.5 = qHTS Assay for Inhibitors of Human alpha-Galactosidase at pH 4.5 | Alpha-galactosidase A (Homo sapiens), P06280 | purified enzyme, 4-MU-alpha-Gal fluorescence, pH 4.5 | activity change, negative = inhibition, % at 105 µM | 230,000 tested, under 10 active
Each line names hits and unclear results; the compound was inactive in the other large screens. Rows were chosen to be rich in hits. Some 0.43% of all compounds tested hit in one or more screens of this group. The call rests on the fitted dose curve; in most records, active means well fitted curve in the direction sought with a large enough effect; inconclusive means small, poorly fitted or top-dose-only effect, or another doubt; inactive means no such curve, though single readings can be large; an effect the other way counts as inactive or inconclusive.

COc1ccc(CNc2ccnc(-c3ccccc3Cl)n2)c(OC)c1	aGal spleen mod inconclusive, N370S GC 4.47µM (no result: GAA glycogen, GAA inh, GLA inh pH 4.5)
CNc1ccc(C(=O)Oc2cc(O/N=[N+](\[O-])N(C)C)c([N+](=O)[O-])cc2[N+](=O)[O-])cc1	none (no result: GAA glycogen, GAA inh, GLA inh pH 4.5)
CN1CCN(NC(=O)c2cn(-c3ccccc3)nc2-c2cccc(Br)c2)CC1	N370S GC 10µM
Cc1ccc(NC(=O)C(=O)NCC(c2cccnc2)N2CCN(C)CC2)cc1C (centres undefined)	none (no result: aGal spleen mod, GAA spleen mod, GAA inh, N370S GC, GLA inh pH 4.5)
Cc1ccc(Cl)cc1N1CCN(S(=O)(=O)c2ccc3[nH]c(=O)c(=O)[nH]c3c2)CC1	N370S GC 8.9µM
O=c1[nH]cc(O)c(=O)[nH]1	GAA glycogen 5µM
O=S(=O)(c1ccc(OCC(O)CN2CCN(c3ccccc3O)CC2)cc1)N1CCOCC1 (centres undefined)	GAA glycogen 6.3µM
Cc1ccc2occ(CC(=O)Nc3c(C(=O)Nc4ccc(Cl)cc4)oc4ccccc34)c2c1	none (no result: aGal spleen mod, GAA spleen mod, GAA inh, N370S GC, GLA inh pH 4.5)
Cc1c(CC(=O)NCCc2ccc(Cl)cc2)c(=O)oc2c(C)c3occ(C(C)(C)C)c3cc12	none (no result: aGal spleen mod, GAA spleen mod, GAA inh, N370S GC, GLA inh pH 4.5)
O=c1nc(/C=C/c2ccc(O)c(O)c2)oc2ccccc12	GAA glycogen 7.1µM (no result: GAA inh)
Cc1ccn2c(NCc3ccc4c(c3)OCO4)c(-c3ccc(O)cc3)nc2c1	N370S GC 13µM
Cc1c(C)n(Cc2ccc(Cl)cc2)c2ccc(C(=O)NCCN3CCOCC3)cc12	N370S GC 10µM (no result: aGal spleen mod, GAA spleen mod, GAA glycogen, GAA inh, GLA inh pH 4.5)
O=c1[nH]c(CN2CCN(CCO)CC2)nc2ccccc12	none
Cc1ccc(N(CC(=O)Nc2ccc(Br)c(C)c2)S(=O)(=O)c2c(C)[nH]c(=O)[nH]c2=O)cc1	N370S GC 11µM (no result: aGal spleen mod, GAA spleen mod, GAA inh, GLA inh pH 4.5)
COc1ccc(-n2sc3c(c2=S)-c2cc(OC)ccc2NC3(C)C)cc1	GAA glycogen inconclusive
CC(=O)c1cc2cc(O)ccc2o1	aGal spleen mod inconclusive, GAA spleen mod inconclusive, GAA inh inconclusive, N370S GC inconclusive, GLA inh pH 4.5 inconclusive
COc1ccc(C(=O)Oc2cc(-c3ccc(OC)c(OC)c3)cc(=O)c3c(C)oc(C)c23)cc1	none (no result: aGal spleen mod, GAA spleen mod, GAA inh, N370S GC, GLA inh pH 4.5)
Cc1ccc2nc3c(c(Nc4ccc(O)cc4)c2c1)CCC3	GAA glycogen 13µM, N370S GC inconclusive (no result: aGal spleen mod, GAA spleen mod, GAA inh, GLA inh pH 4.5)
Cc1c(C)n(Cc2ccccc2)c2ccc(C(=O)NCCN3CCOCC3)cc12	N370S GC inconclusive (no result: aGal spleen mod, GAA spleen mod, GAA inh, GLA inh pH 4.5)
Oc1ccc(Br)cc1/C=N/Nc1ncc(-c2ccccc2)cn1	none
COc1ccccc1CNc1nc(-c2cccnc2)nc2ccccc12	N370S GC inconclusive (no result: GAA glycogen, GAA inh, GLA inh pH 4.5)
CC(=O)c1cc2c(O)c(O)ccc2o1	GAA glycogen 31µM
S=C(Nc1ccc(Oc2ccccc2)cc1)N(CCCN1CCOCC1)Cc1ccccn1	N370S GC 10µM
COc1ccc(Nc2c3c(nc4ccc(C)cc24)CCC3)cc1	N370S GC inconclusive (no result: aGal spleen mod, GAA spleen mod, GAA inh, GLA inh pH 4.5)
COC(=O)C(NS(=O)(=O)CCl)C(C)C (centres undefined)	none (no result: GAA glycogen, GAA inh, GLA inh pH 4.5)
CCc1cccc(C)c1Nc1c(-c2cccc(O)c2)nc2sccn12	GAA glycogen 35µM (no result: aGal spleen mod, GAA spleen mod, GAA inh, N370S GC, GLA inh pH 4.5)
Cc1cccc(C(=O)Nc2cccc(C(=O)N3CCOCC3)c2)c1	none (no result: N370S GC)
COc1ccc(-c2cc(-c3ccccc3)nc3c2COc2ccccc2-3)cc1	none (no result: aGal spleen mod, GAA spleen mod, GAA inh, N370S GC, GLA inh pH 4.5)
Cc1ccc(C)c(N2CCN(S(=O)(=O)c3ccc4c(c3)CCC(=O)N4)CC2)c1	none
Oc1ccccc1N1CCN(c2ncccn2)CC1	GAA glycogen 7.9µM
CCOc1ccccc1CNc1ccc(O)cc1	GAA glycogen inconclusive, N370S GC 5.6µM
